Several values for one entry are separate records, joined by “and”; a condition that tells them apart may be missing. Equal values may be shown once. Records with an inconclusive call do not appear. Entries that show only a call come without a potency. Values without a mark were called inactive. Activity calls are given as the source filed them. The call rests on the fitted dose curve; in most records, active means well fitted curve in the direction sought with a large enough effect; inconclusive means small, poorly fitted or top-dose-only effect, or another doubt; inactive means no such curve, though single readings can be large; an effect the other way counts as inactive or inconclusive.
Legend:
[1] = target: N-terminal Xaa-Pro-Lys N-methyltransferase 1 (Homo sapiens) (UniProt Q9BV86); test: qHTS Assay for Inhibitors of N-terminal methyltransferase 1 (NTMT1): LOPAC validation of the NTMT1 SAHH-coupled ThioGlo3 Assay (AID 1347143);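 further: SAH from peptide methylation measured as thiol fluorescence via SAHH coupling and ThioGlo3; nearly all actives have a fitted effect of over 70% in size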; further: potency means the concentration at half of the fitted maximal effect
In short: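 NTMT1 125nM + cpds (various conc.), 1 min RT; add SAM 100uM/SAHH 10uM/ThioGlo3 15uM (addition mix). SAHH-coupled thiol detection, Ex340/Em450, t0 and 30 min RT; signal normalized to background. LOPAC 1280-cpd pilot.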

[2] = system: Zika virus NS2B-NS3 protease (unlinked); test: Optimization of GU AMC qHTS for Zika virus inhibitors: Unlinked NS2B-NS3 protease assay (AID 1347151); further: nearly all actives have a fitted effect of over 80% in size; further: potency means the concentration at half of the fitted maximal effect; on activity change, negative = inhibition: series mostly up to about 52 µM
In short: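 Percent inhibition is derived from the 15-min change in AMC fluorescence, normalized against no-inhibitor and no-enzyme controls, then fitted to a 4-parameter Hill curve. Aprotinin was the intraplate control.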

[3] = system: Zika virus NS2B-NS3 protease; test: Primary screen GU AMC qHTS for Zika virus inhibitors (AID 1347154); further: nearly all actives have a fitted effect of over 70% in size
In short: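 Fluorogenic AMC-substrate cleavage by noncovalent NS2B-NS3 protease complex (25 nM, pH 8.0 Tris buffer with Tween 20) followed for 15 minutes at room temperature (~20% conversion). Percent inhibition from ex340/em450 signal change, fitted by 4-parameter Hill equation.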

[4] = system: Zika virus NS2B-NS3 protease (unlinked complex); test: Primary screen GU Rhodamine qHTS for Zika virus inhibitors: Unlinked NS2B-NS3 protease assay (AID 1347159); further: nearly all actives have a fitted effect of over 60% in size; further: potency means the concentration at half of the fitted maximal effect
In short: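 Percent inhibition came from the 15-min rise in Rhodamine110 fluorescence (1.5 microM substrate, ~15% conversion), normalized to no-inhibitor and no-enzyme wells and Hill-fitted. Unlinked protease, 25 nM, pH 8.0 Tris buffer; compounds up to 114 microM, 15-min preincubation.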

[5] = system: Zika virus NS2B-NS3 protease (linked construct); test: Primary screen NINDS Rhodamine qHTS for Zika virus inhibitors (AID 1347160); further: nearly all actives have a fitted effect of over 55% in size
In short: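 Rhodamine110-peptide cleavage (1.5 µM substrate) by 25 nM linked NS2B-NS3 enzyme at pH 8.0 (Tris, Tween 20), after 15 min RT preincubation with compounds; 15-min fluorescence change normalized to controls and Hill-fitted.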

[6] = target: Lysine-specific demethylase 5B (Homo sapiens) (UniProt Q9UGL1); test: Optimization screen for KDM5B Histone Demethylases FDH coupled qHTS against the LOPAC library (AID 1347166)
In short: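 KDM5BDeltaAP (200nM final) in 50mM HEPES pH 7.5, 0.01% Tween-20 was preincubated with compound for 10 min at room temperature. A substrate mix of 12.5uM H3K4Me3, 25uM a-ketoglutarate, ascorbate, Fe2+, NAD+ and formaldehyde dehydrogenase was then added. NADH fluorescence (340/450 nm) was read initially and after 30 min.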

[7] = target: Furin (Homo sapiens) (UniProt P09958); test: Furin counterscreen qHTS for Zika virus inhibitors (AID 1347149); further: nearly all actives have a fitted effect of over 70% in size; further: potency means the concentration at half of the fitted maximal effect;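 on activity change, negative = inhibition: purified recombinant full-length human furin enzyme at 5 nM; fluorescence gain from furin cutting a BOC-RVRR-AMC peptide substrate over 15 min; top concentration of the series differs between compounds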
In short: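 Counterscreen measures cleavage of 2 microM BOC-RVRR-AMC, below its ~15 microM Km, by 5 nM full-length human furin at pH 7.0 after a 15-min compound preincubation. Inhibition derives from the 15-min fluorescence increase at 37C.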

[8] = system: Zika virus NS2B-NS3 protease (linked construct); test: Confirmatory screen NINDS AMC qHTS for Zika virus inhibitors (AID 1347152); further: nearly all actives have a fitted effect of over 70% in size; further: potency means the concentration at half of the fitted maximal effect;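 on activity change, negative = inhibition: AMC fluorescence gain from cleaved Bz-Nle-KRR-AMC substrate over 15 min; top concentration of the series differs between compounds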
In short: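 In this dose-response qHTS, AMC release from 10 microM Bz-Nle-KRR-AMC by 1 nM linked protease is measured over 15 minutes (about 20% conversion) at pH 8.0. Percent inhibition is fitted to a 4-parameter Hill curve.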

[9] = system: Zika virus NS2B-NS3 protease (unlinked complex); test: Confirmatory screen GU AMC qHTS for Zika virus inhibitors (AID 1347153); further: nearly all actives have a fitted effect of over 70% in size
In short: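 Compounds were preincubated 15 min at room temperature with 25 nM noncovalent NS2B-NS3 protease at pH 8.0; AMC substrate added at 10 microM and 15-min fluorescence gain (340/450 nm) converted to percent inhibition, fitted 4-parameter.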

[10] = Vero cells viability qHTS for Zika virus inhibitors (AID 1347167)
In short: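 Luminescent ATP readout (CellTiter Glo) after 30 min at 37 degrees C gives viability; cells in DMEM + 4% FBS were treated 24 to 48 hours with compound, following overnight attachment.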

[11] = Confirmatory screen GU Rhodamine qHTS for Zika virus inhibitors qHTS (AID 1347157); conditions: purified enzyme assay, Rhodamine110 substrate fluorescence, 15 min
In short: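 A qHTS format was used, with compound concentrations ranging up to 114 microM. Each compound was preincubated with 25 nM NS2B-NS3 protease, and the substrate was then added at 1.5 microM. Curves were fitted with a 4-parameter Hill model.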

[12] = Confirmatory screen NINDS Rhodamine qHTS for Zika virus inhibitors (AID 1347161); conditions: purified enzyme assay, Rhodamine110 substrate fluorescence, 15 min; further: potency means the concentration at half of the fitted maximal effect; nearly all actives have a fitted effect of over 60% in size
In short: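 In 10 mM Tris-HCl pH 8.0 containing 0.01% Tween 20, linked NS2B-NS3 protease (25 nM final) is exposed to test compounds for 15 min. Cleavage of 1.5 microM Rhodamine110 substrate is tracked by fluorescence over 15 min.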

[13] = system: Zika virus NS2B-NS3 protease (linked); test: 384 well plate NINDS AMC confirmatory qHTS for Zika virus inhibitors (AID 1347163); further: nearly all actives have a fitted effect of over 50% in size; further: potency means the concentration at half of the fitted maximal effect;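 on activity change, negative = inhibition: linked protease at 5 30 or 60 nM final depending on run; fluorescence of AMC released from Ac-VKTGKR-AMC peptide cleaved by the protease; top concentration of the series differs between compounds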
In short: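 Enzyme (5, 30 or 60 nM final) first met test compounds for ~15 min. The AMC-tagged peptide Ac-VKTGKR-AMC followed at 30 microM. Fluorescence was then recorded at 25 min and scaled against no-enzyme and no-inhibitor wells.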

[14] = system: Zika virus NS2B-NS3 protease (linked construct); test: 384 well plate NINDS Rhodamine confirmatory qHTS for Zika virus inhibitors (AID 1347164); conditions: rhodamine-110 peptide substrate fluorescence; further: potency means the concentration at half of the fitted maximal effect; nearly all actives have a fitted effect of over 65% in size
In short: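 Compounds are incubated about 15 minutes with linked protease (5, 30 or 60 nM final). Rhodamine 110-tagged Ac-LKRR substrate (10 microM final) is added and fluorescence measured after 25 minutes.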

Furin (Homo sapiens), sequence (P09958 whole entry, looked up): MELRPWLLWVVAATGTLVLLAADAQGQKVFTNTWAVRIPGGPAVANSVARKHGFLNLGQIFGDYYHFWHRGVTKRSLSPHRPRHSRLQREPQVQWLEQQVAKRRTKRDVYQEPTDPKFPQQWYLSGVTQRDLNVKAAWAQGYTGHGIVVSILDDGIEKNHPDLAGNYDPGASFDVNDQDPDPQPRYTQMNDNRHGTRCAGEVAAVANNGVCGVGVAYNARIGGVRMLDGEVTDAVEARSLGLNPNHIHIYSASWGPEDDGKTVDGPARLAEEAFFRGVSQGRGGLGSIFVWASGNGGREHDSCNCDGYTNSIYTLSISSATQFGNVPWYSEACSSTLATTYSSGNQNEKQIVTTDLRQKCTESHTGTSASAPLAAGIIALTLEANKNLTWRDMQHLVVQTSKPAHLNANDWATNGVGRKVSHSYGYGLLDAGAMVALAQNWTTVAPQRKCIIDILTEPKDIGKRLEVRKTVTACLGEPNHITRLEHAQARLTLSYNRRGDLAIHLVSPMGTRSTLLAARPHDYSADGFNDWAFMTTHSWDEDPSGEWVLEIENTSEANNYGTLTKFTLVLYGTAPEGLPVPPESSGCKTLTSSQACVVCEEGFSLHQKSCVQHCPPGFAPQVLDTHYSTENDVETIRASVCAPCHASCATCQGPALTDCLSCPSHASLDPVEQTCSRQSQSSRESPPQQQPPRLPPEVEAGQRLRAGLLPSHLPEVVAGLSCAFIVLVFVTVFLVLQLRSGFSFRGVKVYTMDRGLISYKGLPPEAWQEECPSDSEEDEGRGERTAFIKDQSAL
Lysine-specific demethylase 5B (Homo sapiens), sequence (Q9UGL1 whole entry, looked up): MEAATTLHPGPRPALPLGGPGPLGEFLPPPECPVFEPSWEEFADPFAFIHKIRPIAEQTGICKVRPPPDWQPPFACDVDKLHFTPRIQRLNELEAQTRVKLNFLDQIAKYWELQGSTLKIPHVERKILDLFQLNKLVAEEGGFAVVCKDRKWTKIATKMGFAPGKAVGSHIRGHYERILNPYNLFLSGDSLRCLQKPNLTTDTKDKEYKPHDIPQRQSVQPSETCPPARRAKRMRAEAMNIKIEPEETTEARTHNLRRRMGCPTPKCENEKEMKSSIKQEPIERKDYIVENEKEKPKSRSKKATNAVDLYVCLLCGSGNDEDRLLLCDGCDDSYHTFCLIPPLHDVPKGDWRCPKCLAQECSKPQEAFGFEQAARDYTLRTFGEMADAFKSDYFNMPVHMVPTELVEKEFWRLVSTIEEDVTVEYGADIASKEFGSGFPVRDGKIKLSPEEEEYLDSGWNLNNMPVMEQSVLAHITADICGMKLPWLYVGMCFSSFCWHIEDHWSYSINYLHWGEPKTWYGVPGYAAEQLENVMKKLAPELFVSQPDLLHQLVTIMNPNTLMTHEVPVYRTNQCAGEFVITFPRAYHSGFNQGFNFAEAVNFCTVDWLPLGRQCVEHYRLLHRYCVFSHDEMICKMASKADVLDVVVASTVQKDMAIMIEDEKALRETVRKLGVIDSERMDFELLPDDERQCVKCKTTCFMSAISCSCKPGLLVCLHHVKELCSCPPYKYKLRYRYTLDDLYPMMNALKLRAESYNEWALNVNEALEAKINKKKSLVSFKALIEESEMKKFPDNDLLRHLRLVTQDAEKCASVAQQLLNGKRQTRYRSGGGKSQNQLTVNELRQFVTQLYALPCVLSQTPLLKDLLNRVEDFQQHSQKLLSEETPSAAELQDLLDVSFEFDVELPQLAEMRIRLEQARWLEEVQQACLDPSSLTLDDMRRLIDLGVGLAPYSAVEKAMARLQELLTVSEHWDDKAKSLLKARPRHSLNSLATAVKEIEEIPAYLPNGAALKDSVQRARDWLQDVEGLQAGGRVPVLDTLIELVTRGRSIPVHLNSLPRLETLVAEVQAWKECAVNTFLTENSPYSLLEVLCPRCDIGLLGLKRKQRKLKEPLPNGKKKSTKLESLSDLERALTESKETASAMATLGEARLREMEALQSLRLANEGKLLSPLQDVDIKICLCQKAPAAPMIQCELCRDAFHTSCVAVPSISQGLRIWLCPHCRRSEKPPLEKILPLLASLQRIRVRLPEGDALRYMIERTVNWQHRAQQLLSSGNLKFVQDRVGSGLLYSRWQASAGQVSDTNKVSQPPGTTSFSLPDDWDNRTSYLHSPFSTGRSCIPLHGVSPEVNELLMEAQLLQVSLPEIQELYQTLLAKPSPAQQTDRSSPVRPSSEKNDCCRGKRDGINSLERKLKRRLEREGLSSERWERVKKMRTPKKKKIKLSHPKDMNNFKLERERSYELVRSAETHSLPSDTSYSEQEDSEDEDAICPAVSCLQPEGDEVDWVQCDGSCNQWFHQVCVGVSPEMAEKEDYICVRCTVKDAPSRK
N-terminal Xaa-Pro-Lys N-methyltransferase 1 (Homo sapiens), sequence (Q9BV86 whole entry, looked up): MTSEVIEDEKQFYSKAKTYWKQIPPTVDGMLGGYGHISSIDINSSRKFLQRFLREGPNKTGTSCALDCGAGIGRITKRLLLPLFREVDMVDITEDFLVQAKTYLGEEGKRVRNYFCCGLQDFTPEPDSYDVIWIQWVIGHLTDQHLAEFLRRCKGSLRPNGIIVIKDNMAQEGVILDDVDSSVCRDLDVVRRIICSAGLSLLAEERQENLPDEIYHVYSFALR

In the case of `CC(C)(C(=O)O)c1ccc(C(O)CCCN2CCC(C(O)(c3ccccc3)c3ccccc3)CC2)cc1` (stereo not given), the Potency [1] is reported as “inactive”, the Potency [2] is reported as “inactive” and the Potency [3] is reported as “inactive”. The Potency [4] was “inactive”, the Potency [5] was “inactive” and the outcome [6] was “inactive”.
With `NC1[C@H]2CN(c3nc4c(cc3F)c(=O)c(C(=O)O)cn4-c3ccc(F)cc3F)C[C@@H]12` (stereo not given in full) the Potency [1] was 50.1 µM (active), the Potency [7] was 24.1 µM (active) and the Potency [2] was 23.8 µM (active). For the same compound, the Potency [8] was “inactive”, the outcome [9] was “inactive” and the Potency [3] was “inactive”. For the same compound, the Potency [10] was “inactive”.
For `N[C@H](C(=O)O)c1ccc(O)cc1`, the Potency [7] was “inactive”.
For `Cc1cc(C(C#N)c2ccc(Cl)cc2)c(Cl)cc1NC(=O)c1cc(I)cc(I)c1O` (stereo not given), the Potency [7] was 7.64 µM (active) and 13.9 µM (active), the Potency [8] was 11.1 µM (active) and the Potency [11] was 1.75 µM (active) and 1.56 µM (active). For the same compound, the Potency [12] was 2.78 µM (active) and 2.21 µM (active), the Potency [13] was 4.47 µM (active) and the Potency [14] was 1.78 µM (active).
For `CC(C)(O)c1ccccc1CC[C@@H](SCC1(CC(=O)O)CC1)c1cccc(/C=C/c2ccc3ccc(Cl)cc3n2)c1`, the Potency [8] was 27.1 µM (active), the Potency [13] was “inactive” and the Potency [14] was 112 µM (active).
In the case of `CCCCN1CCCC[C@H]1C(=O)Nc1c(C)cccc1C`, the Potency [4] is reported as “inactive” and the Potency [5] is reported as “inactive”.
With `CC(O)COc1ccccc1` (stereo not given) the Potency [3] was “inactive”.
For `CCOC(=O)[C@H](CCc1ccccc1)N[C@@H](C)C(=O)N1C(=O)N(C)C[C@H]1C(=O)O`, the Potency [3] was “inactive” and the Potency [5] was “inactive”.
In the case of `C[C@@H]1CN(c2c(F)c(F)c3c(=O)c(C(=O)O)cn(C4CC4)c3c2F)C[C@H](C)N1`, the activity change, negative = inhibition [4] is reported as -12.9% [at 19.1 µM] and the outcome [5] is reported as “inactive [at 10.7 µM]”.
In the case of `CCOc1nc2cccc(C(=O)O)c2n1Cc1ccc(-c2ccccc2-c2nn[nH]n2)cc1`, the Potency [3] is reported as “inactive”, the Potency [4] is reported as “inactive” and the Potency [5] is reported as “inactive”.
With `COc1cc(C)c(Cc2cnc(N)nc2N)cc1OC` the Potency [3] was “inactive”.
With `CCN(CC)C(=O)Nc1ccc(OCC(O)CNC(C)(C)C)c(C(C)=O)c1` (stereo not given) the Potency [3] was “inactive”, the Potency [4] was “inactive” and the Potency [5] was “inactive”.
With `CCCCCCCCCCCCCCCC(=O)NCCO` the outcome [6] was “inactive”.
With `Nc1ccc(S(=O)(=O)NC(=O)c2ccccc2)cc1` the Potency [3] was “inactive”.
For `CC(C)(C)C(=O)C(Oc1ccc(Cl)cc1)n1ccnc1` (stereo not given), the Potency [3] was “inactive”, the Potency [4] was “inactive” and the Potency [5] was “inactive”.
In the case of `O=C1Nc2ccc(Cl)cc2[C@@](C#CC2CC2)(C(F)(F)F)O1`, the Potency [4] is reported as 44.7 µM (active) and the Potency [5] is reported as “inactive”.
For `COc1ccc2[nH]c(S(=O)Cc3ncc(C)c(OC)c3C)nc2n1` (stereo not given), the Potency [4] was “inactive” and the Potency [5] was “inactive”.
With `C[C@]12CC[C@@H]3c4ccc(O)cc4CC[C@H]3[C@@H]1CC[C@@H]2OC(=O)CCC1CCCC1` the Potency [4] was 20 µM (active).
With `NC1CCN(c2cccc(Cl)n2)CC1` the Potency [3] was “inactive” and the outcome [6] was “inactive”.
For `COc1ccc2cc1Oc1ccc(cc1)C[C@H]1c3c(cc4c(c3Oc3cc5c(cc3OC)CCN(C)[C@@H]5C2)OCO4)CCN1C`, the Potency [4] was “inactive” and the Potency [5] was “inactive”.
With `CCOC(CN1CCN(CC(C)C(=O)c2ccccc2)CC1)c1ccccc1` (stereo not given) the Potency [3] was “inactive”, the Potency [4] was “inactive” and the Potency [5] was “inactive”.
With `COc1ccc2c(c1)C(=O)N(CCc1ccc(S(=O)(=O)NC(=O)NC3CCCCC3)cc1)C(=O)C2(C)C` the Potency [11] was 27.8 µM (active), the Potency [4] was “inactive” and the Potency [12] was 31.2 µM (active).
In the case of `N[C@H]1C(O)O[C@H](CO)[C@@H](O)[C@@H]1O` (stereo not given in full), the Potency [3] is reported as “inactive”.
For `O=C(CCCN1CCN(c2ccccn2)CC1)c1ccc(F)cc1`, the Potency [3] was “inactive”, the Potency [4] was “inactive” and the Potency [5] was “inactive”.
For `O=C1OC(OC(=O)c2cccnc2Nc2cccc(C(F)(F)F)c2)c2ccccc21` (stereo not given), the Potency [3] was “inactive”.
With `Nc1nc2c(ncn2CCC(CO)CO)c(=O)[nH]1` the Potency [3] was “inactive”, the Potency [4] was “inactive” and the Potency [5] was “inactive”.
With `O=S(=O)(O)NC1CCCCC1` the Potency [3] was “inactive”.
With `CS(=O)(=O)c1ccc([C@@H](O)[C@@H](CF)NC(=O)C(Cl)Cl)cc1` the Potency [3] was “inactive”, the Potency [4] was “inactive” and the Potency [5] was “inactive”.
For `Nc1ccc(S(=O)(=O)Nc2nccs2)cc1`, the Potency [3] was “inactive” and the Potency [5] was “inactive”.
With `CN1CCOC(c2ccccc2)c2ccccc2C1` (stereo not given) the Potency [3] was “inactive”, the Potency [4] was “inactive” and the Potency [5] was “inactive”.
In the case of `O=C(O)c1ccccc1-c1ccc(C(F)(F)F)cc1`, the Potency [3] is reported as “inactive”.
In the case of `O=c1[nH]cnc2c1ncn2[C@@H]1O[C@H](CO)[C@@H](O)[C@H]1O`, the Potency [3] is reported as “inactive”, the Potency [4] is reported as “inactive” and the Potency [5] is reported as “inactive”.
In the case of `CCOc1ccc2ccccc2c1C(=O)N[C@@H]1C(=O)N2[C@@H]1SC(C)(C)[C@@H]2C(=O)O`, the Potency [3] is reported as “inactive”, the Potency [4] is reported as “inactive” and the Potency [5] is reported as “inactive”.
For `CC/C=C(\C(=O)N[C@@H]1C(=O)N2C(C(=O)OCOC(=O)C(C)(C)C)=C(COC(N)=O)CS[C@H]12)c1csc(N)n1`, the Potency [3] was “inactive”, the Potency [4] was “inactive” and the Potency [5] was “inactive”.
For `CC(C)(C)[C@]1(O)CCN2C[C@H]3c4ccccc4CCc4cccc(c43)[C@@H]2C1`, the Potency [3] was “inactive” and the outcome [6] was “inactive”.
With `OCC(O)CN1CCN(c2ccccc2)CC1` (stereo not given) the Potency [3] was “inactive”, the Potency [4] was “inactive” and the Potency [5] was “inactive”.
With `Cn1c(=O)c2c(ncn2CC2OCCO2)n(C)c1=O` the Potency [3] was “inactive”, the Potency [4] was “inactive” and the Potency [5] was “inactive”.
For `Cc1cccc(Nc2cc(Cl)nc(SCC(=O)O)n2)c1C`, the Potency [3] was “inactive” and the Potency [4] was “inactive”.
For `c1ccc(CN(CC2=NCCN2)c2ccccc2)cc1`, the Potency [3] was “inactive”, the Potency [4] was “inactive” and the Potency [5] was “inactive”.
In the case of `CCCCOc1cc(C(=O)OCCN(CC)CC)ccc1N`, the Potency [3] is reported as “inactive”, the Potency [4] is reported as “inactive” and the Potency [5] is reported as “inactive”.

— PubChem BioAssay (NCATS)
